# Test results taken from PubChem BioAssay AID492997 (Johns Hopkins Ion Channel Center, 2010).
# The whole screen tested about 4,900 compounds, of which about 2,000 (41%) were called active.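 The calls were made as follows: active = thallium signal drop beyond 5 SD of the untreated control mean, on both duplicate plates; inactive = the rest.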 The set was probably picked from earlier hits. These entries were drawn from the full list.
# Assay: thallium flux in non-induced HEK293 cells, confirmation, counter-screen for KCNK9 inhibitor project, cell-based, second counter screen, non-induced KCNK9-HEK293 (AID 492997);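 as to inhibition: plate controls were buffer only IC0 wells for no effect and SID17386958 at its maximal inhibitory level for full effect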
# Conditions: non-induced KCNK9-HEK293, FluxOR thallium flux, at 10 µM; stronger effect = higher value
row,Compound,inhibition
1,Brc1ccc(C2CC(c3ccccc3)=Nc3ccccc3N2)cc1 (stereo not drawn),34.5% (active)
2,O=C(NCc1ccco1)c1ccc(NS(=O)(=O)c2cccc([N+](=O)[O-])c2)cc1,inactive
3,CCC(C)(C)n1nnnc1C(c1cccs1)N1CCN(c2nc3ccccc3s2)CC1 (stereo not drawn),34.5% (active)
4,CC(C)(C)SCCSC1=CC(=O)CC(c2ccccc2)C1 (stereo not drawn),inactive
5,O=C1CC(NNc2ccccc2)C(=O)N1c1cccc(Cl)c1 (stereo not drawn),inactive
6,COc1cc(Cl)c(C)cc1NC(=O)CSc1nnc(-c2ccco2)n1CC(C)C,25.5% (active)
7,COc1ccc(-c2oc(/N=C/N3CCCC3)c(C#N)c2-c2ccc(OC)cc2)cc1,inactive
8,COc1cccc(-c2cnc(OC(C)(C)C)nc2OC(C)(C)C)c1,inactive
9,Cc1cccc(N2CCN(C(=O)c3cccc(S(=O)(=O)N4CCc5ccccc5C4)c3)CC2C)c1 (stereo not drawn),inactive
10,CN(c1ccccc1)S(=O)(=O)c1cccc(NC(=O)Cc2c(F)cccc2Cl)c1,23.5% (active)
11,Clc1ccc(Cl)c(Oc2ccc(Oc3nc(Cl)ccc3Cl)cc2)n1,inactive
12,Cn1nc(-c2ccccc2)c(CSc2cccc(Cl)c2)c1Cl,38% (active)
13,CN(C)S(=O)(=O)N1CCC(Oc2cccc(C(=O)NCCCC3CCCC3)c2)CC1,inactive
14,CCC(c1nnnn1Cc1ccco1)N(CCc1ccccc1)Cc1cc2cccc(C)c2[nH]c1=O (stereo not drawn),33.5% (active)
15,CC1=CC(C)(C)N(C(=O)CSc2nnc(-c3ccccc3)o2)c2ccc(C)cc21,inactive
16,COc1cccc2sc(NNC(=O)c3nc4ccccc4s3)nc12,inactive
17,COc1cc(C(CCN2CCN(c3ccccc3)CC2)c2c(OC)cc(OC)c3ccc(=O)oc23)cc(OC)c1OC (stereo not drawn),inactive
18,COc1ccc(OC)c(C(=O)c2coc3ccc(OC)cc23)c1,27% (active)
19,CCOC(=O)CSc1nc2c(sc(=S)n2CCc2ccccc2)c(=O)n1Cc1ccco1,35.5% (active)
20,CCCC1=Nc2cc(C(=O)NCc3ccco3)ccc2Sc2ccccc21,39.5% (active)
21,CCCOc1ccc2c3c(c(=O)oc2c1OCCC)CCC3,48.5% (active)
22,CCCCC(=O)Nc1ccccc1N1CCN(c2ccc(F)cc2)CC1,43% (active)
23,Cc1cc(C)cc(OCC(=O)Nc2cc(NC(=O)COc3cc(C)cc(C)c3)cc(C(=O)O)c2)c1,inactive
24,Cc1ccc(CN2CCN(/N=C/c3ccco3)CC2)c(C)c1,inactive
25,CCOc1cccc(OCCCOc2cccc3cccnc23)c1,inactive

row,Compound,inhibition
1,Cc1[nH][nH]c(=O)c1C(c1ccc(-c2ccc(Cl)cc2)o1)c1c(C)[nH][nH]c1=O,inactive
2,Cc1ccccc1CSc1nnc(CCCCCNC(=O)OC(C)(C)C)o1,22% (active)
3,Cc1cccc(C(=O)Nc2ccccc2N2CCN(c3ccc(F)cc3)CC2)c1,29.5% (active)
4,COCCNc1cc(-c2ccccc2)nc2cc(-c3cccc(F)c3)nn12,30% (active)
5,COc1ccc([N+](=O)[O-])cc1-c1nc2ccccc2nc1-c1ccccc1,37% (active)
6,CN(CCC(=O)Nc1cc(S(=O)(=O)N(C)C)ccc1Cl)CC(=O)Nc1ccc(F)cc1,42% (active)
7,N#Cc1nc(Cc2cccc3ccccc23)oc1NCc1ccc2c(c1)OCO2,53.5% (active)
8,O=c1cc(CN2CCN(c3cccc(Cl)c3)CC2)c2cc3c(cc2o1)CCCC3,inactive
9,Cc1cccc(NC(=O)c2sc3nc4c(c(-c5ccco5)c3c2N)CCC4)c1,38.5% (active)
10,COc1cccc(COC(=O)C2CCN(S(=O)(=O)c3ccc(Cl)cc3)CC2)c1OC,inactive
11,COc1cccc(-c2cc3nc4c(c(N5CCC6(CC5)OCCO6)n3n2)CCCC4)c1,27% (active)
12,COc1cccc(-c2nn(C)c3sc(C(=O)N4CCN(c5ccccc5)CC4)cc23)c1,inactive
13,O=C(Nc1ccc2c(c1)CCC2)c1cccc(S(=O)(=O)Nc2ccccc2Cl)c1,inactive
14,O=C(Nn1c(SCc2ccc([N+](=O)[O-])cc2)nc2ccccc2c1=O)c1ccc(F)cc1,inactive
15,O=C1c2ccccc2C2=Nc3ccccc3SC(c3ccccc3F)C12 (stereo not drawn),45.5% (active)
16,O=C(CC(NC(=O)c1ccccc1)c1ccccc1)Nc1ccc(F)c(F)c1 (stereo not drawn),37% (active)
17,O=C(NCCc1ccccc1)c1ccc2c(c1)N(Cc1ccccc1)CCS2,29% (active)
18,O=[N+]([O-])/C=C/c1ccc2c(ccn2Cc2ccccc2)c1,44.5% (active)
19,COC(=O)c1cccc(C(=O)N2CCCC(Nc3ccc4c(c3)OCCO4)C2)c1 (stereo not drawn),inactive
20,Cc1cc2ccccn2c1C(=O)c1cccc(S(=O)(=O)N2CCOCC2)c1,inactive
21,COc1cc(C2CC(=O)N3CN(Cc4ccccc4)CSC3=C2C#N)ccc1OCc1ccccc1 (stereo not drawn),inactive
22,COc1cc(NC(=S)NCCSc2ccc(C)cc2)cc(OC)c1,24% (active)
23,CC(C)CC(COCc1ccc(Cl)cc1)N1CCN(C(=O)c2ccc(C(F)(F)F)cc2)CCC1=O (stereo not drawn),29.5% (active)
24,COCCN(C(=S)Nc1cccc(Cl)c1C)C(C)c1ccco1 (stereo not drawn),inactive
25,CCOC(=O)c1cc2sccc2n1Cc1ccc(C#N)cc1,53% (active)

row,Compound,inhibition
1,COc1ccccc1NC(=O)CSc1nc2sc(C)c(C)c2c(=O)n1Cc1ccco1,38.5% (active)
2,COc1ccc(C2CC(c3cccs3)=NN2c2ccccc2)cc1 (stereo not drawn),34% (active)
3,COc1cccc(CN(C)C(=O)CC23CC4CC(CC(C4)C2)C3)c1OC,inactive
4,COc1ccc(-c2n[nH]c3c2CN(C(=O)c2ccc(F)cc2)CC3)cc1,inactive
5,COc1cccc(OC)c1C(=O)Nc1sc2c(c1C(N)=O)CCCC2,inactive
6,CCOC(=O)Cc1cc(=O)[nH]c(=O)[nH]1,inactive
7,Cc1nc(N2CCN(c3ccccn3)CC2)c2c(C)c(C(=O)Nc3ccc(F)c(Cl)c3)sc2n1,24.5% (active)
8,CCOC(=O)c1c(NC(=O)CCCN2CCOCC2)sc2c1CC(C)(C)OC2,inactive
9,COc1ccc(C(=O)Nc2ccccc2C(=O)N/N=C/c2ccccc2OC)cc1,31% (active)
10,O=C(CSCc1ccc(Cl)cc1)N1CCN(Cc2ccc3c(c2)OCO3)CC1,inactive
11,Clc1cccc(-c2nc3nc4ccccc4nc3n2Cc2ccco2)c1,inactive
12,CCCCCCCCCCOC(=O)Cn1c(COc2cccc(OC)c2)[n+](C)c2ccccc21,28% (active)
13,COc1ccc(C(=O)C2CCCN(C(=O)c3cc(C)on3)C2)cc1F (stereo not drawn),inactive
14,COc1ccccc1C(c1nnnn1C(C)(C)C)N1CCN(Cc2ccccc2)CC1 (stereo not drawn),37.5% (active)
15,O=C(/C=C/NNC(=O)c1cccc(Br)c1)c1ccccc1,50% (active)
16,CCOC(=O)C1(CCOc2ccccc2)CCN(Cc2cc(OC)c(O)cc2Cl)CC1,inactive
17,Cc1ccc(C2=Nc3c(ccc4ccccc34)C(c3ccncc3)=NN2)cc1,inactive
18,O=C(Cc1ccccc1)n1nc(-c2ccccc2)nc1NCc1ccco1,33% (active)
19,Cc1ccc(C(=O)/C=C/c2c(C)nn(-c3ccccc3)c2Cl)cc1,inactive
20,COC(C(=O)Nc1ccc(S(=O)(=O)Nc2ccc(C)c(C)c2)cc1)c1ccccc1 (stereo not drawn),inactive
21,CCN(C(=O)COc1ccc(C(=O)c2ccccc2)cc1)c1ccccc1,29% (active)
22,CCOC(=O)C(C)n1cnc2scc(-c3ccc(C)c(C)c3)c2c1=O (stereo not drawn),inactive
23,COc1ccccc1/C=C/C=N/n1c(-c2ccc(Cl)cc2Cl)n[nH]c1=S,inactive
24,O=C(CNCCC1=CCCCC1)Nc1ccccc1N1CCCCCC1,38.5% (active)
25,COc1ccc(C2Nc3ccccc3C(=O)N2Cc2ccccc2)cc1Cn1nnc2ccccc21 (stereo not drawn),39% (active)

row,Compound,inhibition
1,Cc1ccc(C(=O)c2c(NC(=O)c3ccncc3)sc3c2CCCC3)cc1,inactive
2,CCCCNC(=S)N/N=C1\CCCCc2ccccc21,inactive
3,CCCCn1ccnc1C(=O)c1cccc(S(=O)(=O)N2c3ccccc3CC2C)c1 (stereo not drawn),46.5% (active)
4,Cc1cc(OC(C)C(=O)Nc2ccc(S(=O)(=O)Nc3onc(C)c3C)cc2)cc(C)c1Cl (stereo not drawn),inactive
5,Cc1cccc(NC(=O)N(Cc2cc3cc(C)cc(C)c3[nH]c2=O)CC2COCCO2)c1 (stereo not drawn),inactive
6,O=C1c2ccccc2S(=O)(=O)N1CC(O)Cn1c2ccccc2c2ccccc21 (stereo not drawn),inactive
7,O=C(Oc1ccc(Br)cc1C(=S)N1CCOCC1)c1cccc([N+](=O)[O-])c1,inactive
8,C=CCOc1ccc(/C=N/NC(=O)C(C)Sc2ccccn2)cc1OCC (stereo not drawn),39% (active)
9,Cc1ccc(NC(=O)c2cc([N+](=O)[O-])ccc2Cl)c(O)c1,32% (active)
10,COc1ccc(C(C)=O)cc1COc1ccc(Cl)c(C)c1,37% (active)
11,CC1=C/C(=N\OS(=O)(=O)c2ccccc2)C=CC1=O,inactive
12,Clc1ccc(COn2c(-c3ccc(Cl)cc3Cl)nc3ncccc32)cc1,45% (active)
13,FC(F)(F)c1cc(-c2ccco2)nc(NCc2ccc(Cl)cc2)n1,60.5% (active)
14,COc1ccc(-c2nc(CCNC(=O)c3ccc(Br)o3)cs2)cc1,inactive
15,COC(=O)Cn1cnc2scc(-c3ccc(C)c(C)c3)c2c1=O,inactive
16,O=C(Nc1ccc(Cl)c(Cl)c1)N1CC=C(c2ccccc2)CC1,inactive
17,O=C1CC(c2ccccc2)=NN1c1ccc([N+](=O)[O-])cc1,inactive
18,COC(=O)C1=C(Nc2ccc(C)cc2)C=C(C)C(C(=O)OC)C1c1ccc(F)cc1 (stereo not drawn),37.5% (active)
19,CCOc1ccc(C(C)C)cc1S(=O)(=O)n1nc(C)cc1C,39.5% (active)
20,O=C(OCC(=O)N(CCc1ccccc1)Cc1ccccc1)c1ccccc1[N+](=O)[O-],inactive
21,O=C(NC1Cc2ccccc2C1)c1cc(COc2cccc(C(F)(F)F)c2)on1,28% (active)
22,COc1cc(Cl)ccc1OCc1cc(C(=O)N2CC[C@@H]3CCCC[C@H]3C2)no1,inactive
23,Cc1cccc2cc(CN(Cc3nnnn3Cc3ccccc3)C3CCCC3)c(=O)[nH]c12,inactive
